The values below come from the supplement of paper PMC6555819.

Holding throughout (test): PBM binding z-score (relative to random genomic background probes); higher = stronger binding; sequences stand for … in GC…GCGATTGACAGCGTAGAATGAAGG
Assay [1] concerns FXR:RXRa (NR concentration 270 nM, RXRa partner concentration 90 nM). The method, boiled down: (§1)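 Ligand-free nuclear receptor dimers were bound for 1 h to custom Agilent 4×180K protein-binding microarrays. Detection used antibodies against each partner (one per run). Binding z-scores rest on regression-normalized fluorescence, with random background probes as the reference.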
For assay [2], the system named is LXRa:RXRa (NR concentration 270 nM, RXRa partner concentration 90 nM). In outline:
as §1

In assay [3] the test system is LXRa homodimer (NR concentration 270 nM). The method, boiled down:
as §1

Assay [4] has as its system LXRb:RXRa (NR concentration 270 nM, RXRa partner concentration 90 nM). The method, boiled down: as §1
For assay [5], the system named is LXRb homodimer (NR concentration 270 nM). In outline:
as §1

In assay [6] the test system is PPARa:RXRa (NR concentration 270 nM, RXRa partner concentration 90 nM). In outline: as §1
The subject of assay [7] is PPARg:RXRa (NR concentration 180 nM, RXRa partner concentration 90 nM). The method, boiled down:
as §1

Assay [8] relates to PPARg:RXRa 270nM:90nM, anti-RXR (NR concentration 270 nM, RXRa partner concentration 90 nM). The method, boiled down:
as §1

Assay [9] relates to PPARg:RXRa 30nM:10nM, anti-RXR (NR concentration 30 nM, RXRa partner concentration 10 nM). The method, boiled down:
as §1

Assay [10] deals with PPARg:RXRa 90nM:30nM, anti-RXR (NR concentration 90 nM, RXRa partner concentration 30 nM). The method, boiled down: as §1
Assay [11] deals with PPARg:RXRa DBDmut IVT, anti-RXR (DBD mutation: RXRa K156A/R161A, NR concentration 270 nM, RXRa partner concentration 90 nM). The method, boiled down: as §1
Assay [12] relates to PPARg:RXRa IVT, anti-PPARg (NR concentration 270 nM, RXRa partner concentration 90 nM). The method, boiled down:
as §1

Assay [13] concerns PPARg DBDmut:RXRa IVT, anti-PPARg (DBD mutation: PPARg1 K132A/R137A, NR concentration 270 nM, RXRa partner concentration 90 nM). The method, boiled down: as §1
Assay [14] concerns PPARg DBDmut IVT, anti-PPARg (DBD mutation: PPARg1 K132A/R137A, NR concentration 270 nM). In outline: as §1
The test system of assay [15] is PPARg homodimer (NR concentration 180 nM). The method, boiled down: as §1
Assay [16] has as its system PXR:RXRa (NR concentration 270 nM, RXRa partner concentration 90 nM). In outline:
as §1

Assay [17] deals with PXR homodimer (NR concentration 270 nM). In outline: as §1
The subject of assay [18] is RARa:RXR (NR concentration 270 nM, RXRa partner concentration 90 nM). In outline:
as §1

In assay [19] the test system is RARa homodimer (NR concentration 270 nM). The method, boiled down:
as §1

The subject of assay [20] is RARb:RXRa (NR concentration 270 nM, RXRa partner concentration 90 nM). The method, boiled down: as §1

For the sequence CGTCCAAGGTCAAGGTCAGAGAAAGAGACTCGAA, the PBM binding z-score worked out at 7.9 in [1]; 5.84 in assay [2]; 0.844 in assay [3]; 4.67 in assay [4]; 0.838 in assay [5]; 5.99 in [6]. Further, the PBM binding z-score stood at 6.4 in assay [7]; 6.27 in [8]; 2.49 in assay [9]; 5.02 in assay [10]; 4.02 in assay [11]; 4.66 in assay [12]. In addition, the PBM binding z-score in assay [13] is 0.309; in assay [14] it was -0.449; in assay [15] it was 3.52; in assay [16] it was 4.81; in assay [17], 1.27; in assay [18] it was 5.48. For the same sequence, the PBM binding z-score in assay [19] turned out to be 2.01; in assay [20], 5.62.

As for ATCGAAAGGTCGACGAGGTGTGTATACACCGTTT, the PBM binding z-score in assay [1] is 3.98; in assay [2], 3.28; in assay [3], 0.0715; in assay [4], 2.62; in assay [5] it was 0.354; in assay [6], 4.22. In addition, the PBM binding z-score in [7] came out at 2.22; in [8] it was 3.12; in assay [9] it was 1.02; in assay [10], 2.17; in assay [11], 0.053; in assay [12], 1.53. Besides, the PBM binding z-score in assay [13] is -0.0457; in assay [14] it was 0.936; in [15], 1.17; in assay [16] it was 2.67; in assay [17] it was -0.171; in assay [18], 2.91. Further, the PBM binding z-score in assay [19] was 0.322; in [20] it was 3.74.

Consider TCTTGTAGATCAAGCAGGTTATGAAAGCCTGAGT, for which the PBM binding z-score was 0.147 in [1]; 0.219 in [2]; -0.495 in assay [3]; 0.124 in assay [4]; -0.429 in assay [5]; 0.732 in [6]. The PBM binding z-score in assay [7] is -0.162; in assay [8], 1.27; in assay [9], 2.34; in assay [10] it was 1.89; in assay [11], 1.29; in [12], 0.311. In addition, the PBM binding z-score in assay [13] is 0.244; in assay [14], 0.263; in [15], -0.854; in assay [16], 0.4; in assay [17], 0.201; in assay [18], 0.334. In addition, the PBM binding z-score in [19] was -0.519; in assay [20] it was 0.176.

Consider ACTATTCGTTGACTTAGGGCAACCGATACGACGC, for which the PBM binding z-score in assay [1] turned out to be 0.425; in [2], 0.382; in [3], 0.669; in [4], 0.263; in assay [5], 1.46; in assay [6] it was 0.125. Moreover, the PBM binding z-score in assay [7] was 0.87; in assay [8], -0.0902; in assay [9], 0.272; in assay [10], 0.212; in assay [11] it was -0.214; in assay [12] it was 0.623. For the same sequence, the PBM binding z-score came out at 1.11 in assay [13]; 1.54 in assay [14]; 0.718 in assay [15]; 0.152 in [16]; 0.211 in [17]; 0.392 in assay [18]. In addition, the PBM binding z-score in [19] stood at 0.76; in [20], 0.866.

For the sequence CGAACTAGGTCAAGGACGGTGAATCTCCGCACGC, the PBM binding z-score in [1] is 3.32; in assay [2], 2.02; in assay [3] it was 0.122; in assay [4] it was 1.29; in assay [5], -0.582; in [6], 4.44. The PBM binding z-score in assay [7] came to 6.87; in assay [8], 6.24; in assay [9] it was 3.95; in assay [10], 5.89; in assay [11], 7.98; in assay [12], 7.86. The PBM binding z-score in assay [13] is 0.422; in [14] it was -0.145; in [15], 0.732; in assay [16], 1.03; in assay [17] it was -0.242; in assay [18] it was 1.5. In addition, the PBM binding z-score in assay [19] is -0.265; in [20], 3.76.

Consider GATACAGGATCAGCTAGAGGCCAGAGTATGGAAA, for which the PBM binding z-score is -0.162 in [1]; -0.497 in assay [2]; -0.55 in assay [3]; -0.727 in [4]; -1.05 in [5]; -0.383 in [6]. Further, the PBM binding z-score in [7] was 0.505; in assay [8], -0.286; in [9], 0.0459; in assay [10] it was 0.0181; in [11] it was -1.08; in assay [12] it was -0.432. Moreover, the PBM binding z-score in assay [13] is -0.311; in [14], -0.748; in assay [15] it was -0.609; in assay [16] it was -0.395; in [17], -0.577; in [18], -0.16. For the same sequence, the PBM binding z-score in assay [19] is -0.552; in assay [20], 0.184.

As to CGAACTAGGTCAAGGACAGTGTATCTCCGCACGC, the PBM binding z-score in assay [1] is 3.62; in assay [2] it was 2.36; in [3], 0.431; in assay [4], 1.57; in assay [5], -0.208; in assay [6], 4.9. The PBM binding z-score in [7] amounted to 7.62; in [8], 6.48; in assay [9] it was 3.91; in assay [10] it was 5.64; in assay [11], 7.97; in [12] it was 8.01. In addition, the PBM binding z-score in [13] was 3.03; in [14] it was 0.882; in [15], 1.62; in [16] it was 1.43; in [17], -0.0646; in assay [18], 2.03. The PBM binding z-score in assay [19] is 0.437; in [20] it was 3.95.
